Compound activity (PubChem)
This is a sample that favours compounds with a hit; in the whole collection about 21% have one here.
HCV inhibitor – blocks hepatitis C virus. Huh7.5.1 HCVcc-Cre infection, luciferase reporter, 44 h. Potency, µM (titrated, usually from 41.8 µM), for the others: at the top dose activity change, negative = inhibition, hits mostly inhibitors. 3.4% of 340,000 active. AID 651820; note: potency is the fitted concentration of half-maximal effect; % is set by controls: 0 for no effect and ±100 for the full control effect
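Cells (1,000/well) were plated 4 h before compound, then infected with HCVcc-Cre virus (~0.5 moi). After 44 h further culture, infection was read as luciferase luminescence following a 15 min substrate incubation at room temperature.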
Cycloheximide cs – counter-screen for Shiga toxin inhibitors: cycloheximide protein synthesis inhibition; cell reporter, cycloheximide protein synthesis inhibition counterscreen; max response, %; 12% of 300,000 active; AID 2314; in the data active = max response mostly above about 13%, no sharp cut-off; inactive = mostly below about 14%; note: read at 38.3 µM for the half of the compounds with a filed dose; 0% is about no effect
HCMV antiviral – inhibitors of human cytomegalovirus | HFF cells, HCMV-luciferase reporter, 72 h; hits give low values | activity change, negative = inhibition, % at 57.5 µM | 4.5% of 410,000 active | AID 1259415; in the data active = activity change below about -60%; inconclusive = no clear call, values can overlap the other calls; inactive = above about -39%; note: % is set by controls: 0 for no effect and ±100 for the full control effect
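Human foreskin fibroblasts infected with luciferase-reporter HCMV at MOI 1 PFU/cell, compounds at two doses. Luciferase measured 72 h post infection; normalized to buffer-only basal and Salinomycin (10uM) controls.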
Pf growth 96h – inhibits malaria parasite growth, 96 h | P. falciparum luciferase reporter growth, 96 h | 6.9% of 320,000 active | Potency, µM (top dose mostly 28.7 µM), for inactives: top-dose activity change, negative = inhibition, hits mostly inhibitors; note: potency is the fitted concentration of half-maximal effect; % is set by controls: 0 for no effect and ±100 for the full control effect
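Two-generation exposure (96 h) targets delayed-death phenotype. Reporter parasites carrying integrated firefly luciferase, in red cells at 2% hematocrit and 0.05% parasitemia final, kept at 37 C, 5% CO2; luminescence loss indicates inhibition.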
Pf growth 48h – inhibits P. falciparum growth in the first generation, 48 h | P. falciparum luciferase growth in erythrocytes, 48 h | Potency, µM (doses to about 28.7 µM), for the others: top-dose activity change, negative = inhibition, usual class: inhibitors | 5.9% of 310,000 active; note: potency is the fitted concentration of half-maximal effect; % is set by controls: 0 for no effect and ±100 for the full control effect
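Luminescence readout; reporter = integrated firefly luciferase in P. falciparum. RBC culture at 2% hematocrit, 0.1% parasitemia final, 37 C/5% CO2; decreased signal taken as growth inhibition.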
Shiga inhibitor – blocks Shiga toxin action in Vero cells; Vero cells, Shiga toxin protein synthesis inhibition reporter; inhibition, % at 38.7 µM; 9.2% of 290,000 active; in the data active = inhibition mostly above about 28%, no sharp cut-off; inactive = mostly below about 43%; note: 0% is about no effect
Numbers without * were called inactive; i = inactive; ? = inconclusive; . = no result given; + = active, no number; [ ] = another dose, or the depositor's remark. Unless noted, calls come from the whole dose curve; as a rule, active = well fitted inhibition curve with a large enough effect; inconclusive = small, poorly fitted or top-dose-only effect, or another doubt; inactive = no such curve, though single readings can be large or run the other way.

SMILES | HCV inhibitor | Cycloheximide cs | HCMV antiviral | Pf growth 96h | Pf growth 48h | Shiga inhibitor
CCOC(=O)Cn1nc(/C=C/c2ccc(C)cc2)ccc1=O | -0.1% | 8.2 | -27.1 | 37.9% | 0.0% | 27.5
COc1ccc(C(=O)/C(C#N)=N/Nc2ccc([N+](=O)[O-])cc2)cc1 | 1.58µM* | -1.4 | -114.0* | ? | 13.1µM* | -2.7
O=C(Cc1ccccc1)Nc1ccccc1C(=O)N1CCCCC1 | -11.2% | 10.5 | -34.3 | 0.1% | 6.2% | 42.3
O=C1/C(=C/c2ccc([N+](=O)[O-])cc2)CCC1C1CCCC1 (stereo unspecified) | 15.3% | 17.6* | -9.3 | i | 43.7% | 31.3
CCOC(=O)c1c(NC(=O)c2cccs2)sc(C(=O)N(C)C)c1C | 12.6µM* | -1.5 | -20.7 | -9.6% | . | -15.6
O=C(Nc1cccc(O)c1)c1cccc(S(=O)(=O)N2CCCC2)c1 | -22.2% | 10.2 | 45.9 | 2.5% | -1.8% | -3.7
O=C(O)c1cc(Cl)ccc1-c1ccc(/C=C/c2cc(C(F)(F)F)[nH]c(=O)n2)o1 | 20.2% | -2.5 | 0.0 | 9.28µM* | 9.1% | -6.8
CC(C)c1cc(-c2nc(-c3ccc(Cl)cc3)no2)n[nH]1 | . | . | -67.8* | . | . | .
COc1ccc2c(C#N)c3ccccn3c2c1 | 3.16µM* | 0.4 | ? | -16.0% | 20.3% | -12.5
Cn1c(-c2ccc3nc(N)sc3c2)nc2cc(N)ccc21 | -23.0% | 20.6* | 62.5 | . | . | 5.9
O=C(NC(=S)Nc1ccccc1N1CCCC1)c1cccs1 | ? | 50.9* | 68.2 | ? | ? | 54.6*
CCOc1ccc2nc(N(CCN(CC)CC)C(=O)c3cccc([N+](=O)[O-])c3)sc2c1 | -11.5% | -4.8 | -28.3 | -7.5% | 7.2% | 15.6
OC(CNCC(c1ccco1)N1CCCCC1)c1ccccc1 (stereo unspecified) | -18.3% | -5.5 | -7.1 | ? | 1.31µM* | -24.5
Cc1ccc(S(=O)(=O)N2CCC(=O)N([C@H](COCc3cccc(C)c3)Cc3ccccc3)CC2)cc1 | . | 16.6 | . | . | . | 14.9
O=C(O)C(F)=C1c2ccccc2-c2ccccc21 | -17.8% | . | -4.9 | . | . | .
CCC(=O)Nc1ccc(C(=O)CSc2nnc(-c3ccc(NS(C)(=O)=O)cc3)n2C)cc1OC | 6.2% | 7.3 | -32.7 | 0.465µM* | -19.2% | -14.5
c1ccc2c(c1)nc(N1CCN(C3CCCCC3)CC1)c1nnnn12 | 9.9% | 2.4 | . | 8.4% | 34.9% | 20.2
Cc1ccccc1NC(=S)NC(=O)CCc1ccccc1 | -13.2% | 16.8* | 34.2 | ? | ? | 18.5
COc1ccc(C/C(=N\OC(C)=O)c2ccc(OC)cc2)cc1 | 0.3% | 18.3* | . | -27.0% | 13.9% | 22.7
COc1ccc(Nc2cc(C(=O)NCc3ccccc3OC)c3ccccc3n2)cc1 | . | . | -8.7 | . | . | .
O=C1CC(c2ccccc2)CC2=C1C=Nc1ccccc1N2 (stereo unspecified) | -27.4% | 1.3 | -76.8* | ? | ? | -8.5
CCCOc1ccc(C(=O)NNC(=S)NC(=O)c2ccccc2)cc1 | ? | 7.5 | -86.2* | 3.29µM* | 10.4µM* | 3.8
CCc1ccc(C2CC(=O)N(c3ccc(F)cc3)C3=C2C(=O)OC3)cc1 (stereo unspecified) | 2.9% | -1.4 | -24.5 | ? | -6.3% | 1.1
O=C(N/N=C/c1c(Cl)cccc1Cl)c1ccc(F)cc1 | ? | 3.4 | 16.2 | -1.8% | -11.6% | 21.5
Cc1cccc2c1-c1sc(C(=O)N3CCN(c4ccc(F)cc4)CC3)cc1CO2 | . | . | 4.9 | . | . | .
SMILES | HCV inhibitor | Cycloheximide cs | HCMV antiviral | Pf growth 96h | Pf growth 48h | Shiga inhibitor
Cc1cc(C)c(S(=O)(=O)NCc2cccs2)cc1C | 17.0% | -2.3 | ? | -12.6% | -6.7% | 1.2
Cc1ccc(/C=N/NC(=O)c2nnn(-c3nonc3N)c2CNc2ccccc2)cc1 | ? | -3.6 | -39.6 | -24.5% | 13.3% | -12.0
CC(C)(C)NC(=O)CC1C(=O)NCCN1Cc1c(F)cccc1Cl (stereo unspecified) | -3.2% | -2.9 | -32.5 | ? | ? | -5.2
Cc1ccc(-c2nnc(NCc3nc4ccccc4[nH]3)c3ccccc23)cc1S(=O)(=O)N1CCCCC1 | ? | -2.7 | -36.7 | 13.1µM* | ? | 8.0
COc1ccccc1C(C)NC(=O)c1ccccc1SCC(=O)N1CCCC1 (stereo unspecified) | 1.2% | . | -15.0 | -26.4% | -23.4% | .
CCCSc1nc(-c2ccccc2)cc(C(F)(F)F)c1C#N | ? | -1.8 | ? | 170.7% | -0.9% | -12.0
CCN(CC)S(=O)(=O)c1cccc(NC(=O)/C=C/c2cccc([N+](=O)[O-])c2)c1 | 6.31µM* | -1.8 | -85.0* | -15.3% | 21.4% | 9.9
CCOC(=O)c1c[nH]c2c(Cl)c(Cl)ccc2c1=O | 5.3% | -1.4 | 16.8 | -33.6% | -1.1% | -20.3
CCOC(=O)NC(=O)COC(=O)c1ccc(O)cc1 | -5.4% | 0.4 | 7.5 | 5.2% | 10.1% | -6.8
CCOc1ccc(C(=O)Nc2cccc(C(=O)O)c2)cc1Cl | 12.2% | 38.4* | 46.9 | i[5.75 µM] | i | 58.8*
C[C@H]1CC[C@@H]2[C@@H](C)[C@H]3C(CC4C5CC=C6CC(O[C@@H]7O[C@H](CO)C(O[C@@H]8O[C@@H](C)[C@H](O)[C@@H](O)[C@H]8O)[C@H](O)[C@H]7O[C@@H]7O[C@@H](C)[C@H](O)[C@@H](O)[C@H]7O)CC[C@]6(C)C5CC[C@@]43C)N2C1 (stereo partly specified) | . | -13.1 | . | . | . | -9.1
CCCCn1c(N)c(N(CCOC)C(=O)c2cc(Cl)nc3ccccc23)c(=O)[nH]c1=O | -1.4% | . | -12.3 | ? | -8.9% | .
CC(=O)N[C@@H](CSC(=O)[C@]1([C@@H](O)C(C)C)NC(=O)[C@H](C)[C@@H]1O)C(=O)O | . | 84.7* | . | . | . | +
O=C(OCC(=O)N1CCOCC1)c1ccccc1OCc1ccc(Cl)cc1 | 3.8% | . | 7.5 | . | . | .
CCOC(=O)CCCNC(=O)CCNC(=O)c1ccc(OCC(C)C)cc1 | 12.9% | -2.9 | -8.1 | -3.1% | -7.0% | -2.5
Cn1c(=O)c2c(nc(Br)n2Cc2ccccc2Cl)n(C)c1=O | ? | -0.6 | -28.6 | ? | -0.3% | -8.6
Cc1ccc(-c2cc[n+](Cc3ccccc3)cc2)cc1 | ? | 8.9 | ? | 296.2% | 0.928µM* | -8.2
CSc1ccc(-c2c(C#N)c(N)nc3c2CCCC3)cc1 | 12.6% | -2.8 | 9.9 | 2.62µM* | 8.6% | -25.6
O=C(CSc1nnc(Cc2ccccc2)o1)c1ccccc1 | -9.2% | 31.7* | -16.3 | ? | 26.0% | 24.3
COc1cccc(-c2nn(C)c3sc(C(=O)N4CCN(c5cccc(C(F)(F)F)c5)CC4)cc23)c1 | . | . | 2.1 | . | . | .
CCN(CC)CCOc1cccc(C(C)C)c1 | -11.2% | -1.8 | 37.0 | -7.5% | -1.1% | -6.8
OCl | . | . | . | 9.6% | 12.0% | .
CCCN(CCC)CC(O)CN(c1ccccc1)S(=O)(=O)c1ccc(C)cc1 (stereo unspecified) | -5.8% | -1.5 | -27.6 | ? | . | -15.5
